# Laboratory results: PubChem BioAssay AID1578 (Sanford-Burnham Center for Chemical Genomics, 2009)
# The whole screen tested about 290,000 compounds, of which about 3,000 (1%) were called active. For the sample, actives were picked, then their nearest neighbours and some compounds at random. Unmarked numbers belong to inactive results. Rule as the data show it: active = inhibition mostly above about 36% (no sharp cut-off); inactive = mostly below about 34%.
# Assay: NOD1 signaling inhibitors, primary screen, cell-based, luminescence, uHTS (AID 1578);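 also: HEK-293T reporter cells stimulated with the NOD1 agonist gamma-tri-DAP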
# Settings: NOD1-driven NF-kB luciferase reporter cells, at 4 µM, active compounds read high
row,SMILES,inhibition
1,COc1ccc(CCNC(=O)CN(c2ccc(OC)c(OC)c2)S(=O)(=O)c2ccc(C)cc2)cc1,32.6%
2,Cc1ccc(S(=O)(=O)NC(C)(C)CSc2nnc(N)s2)cc1,-25.5%
3,COc1ccc(CC(=O)OCN2C(=O)c3ccccc3C2=O)cc1,0.1%
4,COc1cc(/C=C(\C#N)c2nc3ccccc3[nH]2)cc(OC)c1O,6.4%
5,O=C(CSc1nnc(C2CC2)n1CC1CCCO1)Nc1ccccc1Cl (configuration not stated),-9%
6,COc1cc(/C=C2/C(=O)NN(c3ccc(Cl)c(Cl)c3)C2=O)cc([N+](=O)[O-])c1O,14.3%
7,O=C(C1=C(O)C(=O)N(c2nccs2)C1c1ccccc1)c1cc2ccccc2o1 (configuration not stated),-8.9%
8,NC(=O)c1ccc(NC(=O)CCNC(=O)c2ccco2)cc1,0%
9,O=c1ccnc(SCCC(F)=C(F)F)[nH]1,-43.9%
10,COCCn1c(C)cc(/C=C2/NC(=O)N(c3ccc(Cl)cc3)C2=O)c1C,-49.9%
11,Cc1nn(Cc2ccccc2)c(C)c1/C=N/NC(=O)c1cccnc1,25.8%
12,O=C(O)c1ccc(-c2nc3scc(-c4ccccc4)c3c(=O)[nH]2)cc1,-3.4%
13,CNC(=S)Nc1cc(S(=O)(=O)Nc2cc(Cl)ccc2Cl)ccc1N1CCCC1,2.1%
14,O=C(CCC(=O)NCCCc1ccccc1)NCCCc1ccccc1,80.7% (active)
15,COc1ccc(C)cc1N(C(=O)c1ccc(C#N)cc1)C1=NC(C)(C)CS1,-8.3%
16,CCCCCCC1CC(=O)NC(=S)N1 (configuration not stated),-3%
17,Nn1c(Cc2ccccc2)n[nH]c1=S,-24.7%
18,CC(=O)Nc1nc(-c2ccccc2)c(-c2ccccc2)o1,-5.3%
19,CCn1cc(C(=O)O)c(=O)c2cc(F)c(N3CCN(C(=S)NC(=O)c4ccccc4Br)CC3)cc21,-0.8%
20,CCOc1ccc(CCNC(=O)CCC(=O)N2CCOc3ccccc32)cc1OCC,-4.6%
21,Cc1ccc(C)c(N2CCN(C(=O)CCNC(=O)Cn3ccc4ccccc4c3=O)CC2)c1,33%
22,CN(Cc1ccccc1F)c1ncnc2sccc12,-28.7%
23,Cc1ccc(N2CC(C(=O)NC3CC3)CC2=O)cc1 (configuration not stated),17.9%

row,SMILES,inhibition
1,Cc1ccc(S(=O)(=O)N2CCOCC2)cc1C(=O)Nc1c(C)n(C)n(-c2ccccc2)c1=O,-23.2%
2,Cc1cccc(/C=C2\CCC(=C3SCCCS3)C2=O)c1,21.6%
3,CCN1CCN(C(c2cccs2)C(C)NC(=O)c2ccco2)CC1 (configuration not stated),5.5%
4,Nc1nc(-c2ccccc2)c(N=Nc2cccnc2)s1,69.6% (active)
5,Cc1ccc(S(=O)(=O)N/N=C/c2ccccc2O)cc1,-2.2%
6,COc1ccc(N2C(=O)CC(Sc3nc4c(cc3C#N)CCC4)C2=O)cc1 (configuration not stated),-26.6%
7,CC(NC(=O)C1CC=CCC1C(=O)O)C1CC2CCC1C2 (configuration not stated),-30.7%
8,C=CCN=C1NN=C(c2cc(C)n(CCOC)c2C)CS1,88.5% (active)
9,CS(=O)(=O)c1ccc(Cl)c(NC(=O)CCc2ccccc2)c1,-34.6%
10,COc1cccc(C(=O)NCCCNC(=O)c2cccc(OC)c2)c1,-4.9%
11,CSc1nnc(CNS(=O)(=O)c2ccc(Cl)cc2)n1C,-7.4%
12,CCOC(=O)C1=C(N)Oc2cc(O)ccc2C1c1cccc([N+](=O)[O-])c1 (configuration not stated),41.2%
13,CCN(CC)C(=S)SC1CCCCN(C(=O)c2ccc(F)cc2)C1=O (configuration not stated),-8%
14,C/C(O)=c1/ccc2cccc3nc(C)nc1c23,-3.6%
15,COc1ccc(Cn2c3nc4ccccc4nc3c3c(=O)n(Cc4ccco4)c(C)nc32)cc1,110% (active)
16,Cc1sc2ncnc(NC3CCN(Cc4ccccc4)CC3)c2c1C,42.7%
17,c1ccc(CNc2nc(-c3cccs3)nc3ccccc23)nc1,-27.4%
18,CC(C)(Oc1ccc(Cl)cc1)C(=O)Nc1ccc2oc(=O)ccc2c1,-7.5%
19,Cc1ccc(S(=O)(=O)NCCNC(=O)c2ccccc2)cc1,-16.6%
20,CN(C)S(=O)(=O)c1cccc(NC(=O)c2ccncc2)c1,-4.4%
21,CCc1cccc2c(C(=O)COC(=O)c3cccc(S(=O)(=O)N(C)C4CCCCC4)c3)c[nH]c12,77.3% (active)
22,O=S(=O)(Nc1cc(Sc2cccc3cccnc23)c(O)c2ccccc12)c1ccccc1,109% (active)
23,COc1ccc(C(=O)C/C(=C\C(=O)c2ccc(C)cc2)c2ccccc2)cc1,71.2% (active)

row,SMILES,inhibition
1,CCN(CC(=O)NC1CCS(=O)(=O)C1)S(=O)(=O)c1ccc(F)cc1 (configuration not stated),25.9%
2,COCCn1c(Cc2ccccc2)nnc1SCC(=O)Nc1cc(C)on1,-22.5%
3,CN(C)CCC1Sc2ccccc2Oc2ccccc21 (configuration not stated),-13.4%
4,Fc1cccc2sc(Nc3nnc(-c4ccco4)o3)nc12,104% (active)
5,CCn1ncc(Br)c1C(=O)Nc1sc2c(c1C(N)=O)CCC2,77.1% (active)
6,COc1ccc2c(c1)C(=O)CC(c1ccccc1F)O2 (configuration not stated),5.9%
7,N#C/C(=N\Nc1ccc(Cl)cc1)C(=O)c1ccccc1,66.9%
8,COc1ccc(OC)c(NC(=O)c2nnn(Cc3ccccc3C)c2N)c1,-33.8%
9,Cc1cc(C)cc(NC(=O)CSc2nc(CSc3ccc(Cl)cc3)cc(=O)[nH]2)c1,8.6%
10,COc1ccc(-c2ccc(C(C)=O)cc2)cc1[C@H]1[C@H]2C=CC[C@@H](C)[C@@H]2C(=O)N1Cc1ccccc1,-4.4%
11,COc1ccc(NC(=O)C(NC(=O)c2ccc(C)cc2)c2ccccc2)cc1 (configuration not stated),62.7% (active)
12,CC(C)N(c1ccccc1)c1ccc(NC(=S)NCCN(C)C)cc1,-23.3%
13,CC(=O)N1c2ccccc2C(C)(C)C2CCC(C)CC21 (configuration not stated),-5.9%
14,COCCn1c(C)cc(C(=O)COC(=O)c2ccc(Br)o2)c1C,-30.4%
15,Cc1ccc(NC(=O)c2ccc(CN3CCc4ccccc4C3)cc2)cc1,42.4%
16,Cc1cc(C(=O)Nc2nnc(C(F)(F)F)s2)cs1,-7.7%
17,O=S(=O)(NN1CCOCC1)c1ccc(Cl)s1,-37.6%
18,CCOC(=O)c1ccccc1NC(=O)CSc1ccc(-c2cccnc2)nn1,59.2% (active)
19,Cc1ccc(S(=O)(=O)/N=C(/c2ccccc2)N2CCOCC2)cc1,7.1%
20,O=C(N/N=C/c1cccnc1)C1CCCCC1,-16.2%
21,CCOC(=O)C1CCN(CCC(=O)Nc2ccc(C)cc2)CC1,-32.1%
